Bioassay records (PubChem BioAssay)
Cav3 T inh – inhibitors of human Cav3.2 T-type calcium channel. O95180. B-score at 10 µM. hit rate 4% among 100,000. Cav3.2-expressing cells, Fluo-4 calcium fluorescence FDSS; active compounds read low;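 active means single-dose well whose peak fluorescence ratio is a statistical outlier from its plate by either plate-standardised score or position-corrected B-score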
CYP2C19 act – cytochrome P450 2C19 (human) activation | activation factor at 5 µM | AID 1025 | recombinant CYP2C19, luciferin-H EGE luminescence; active compounds read high; 0 = fully inhibited enzyme, 1 = untreated enzyme | P33261 | 96,000 tested, under 10 active;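 active means activation factor of at least 2 at 5 µM in the primary screen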;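 further: 0 = wells with 2.5 mM tranylcypromine and 1 = vehicle-only wells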
Target sequence (P33261 whole entry, looked up): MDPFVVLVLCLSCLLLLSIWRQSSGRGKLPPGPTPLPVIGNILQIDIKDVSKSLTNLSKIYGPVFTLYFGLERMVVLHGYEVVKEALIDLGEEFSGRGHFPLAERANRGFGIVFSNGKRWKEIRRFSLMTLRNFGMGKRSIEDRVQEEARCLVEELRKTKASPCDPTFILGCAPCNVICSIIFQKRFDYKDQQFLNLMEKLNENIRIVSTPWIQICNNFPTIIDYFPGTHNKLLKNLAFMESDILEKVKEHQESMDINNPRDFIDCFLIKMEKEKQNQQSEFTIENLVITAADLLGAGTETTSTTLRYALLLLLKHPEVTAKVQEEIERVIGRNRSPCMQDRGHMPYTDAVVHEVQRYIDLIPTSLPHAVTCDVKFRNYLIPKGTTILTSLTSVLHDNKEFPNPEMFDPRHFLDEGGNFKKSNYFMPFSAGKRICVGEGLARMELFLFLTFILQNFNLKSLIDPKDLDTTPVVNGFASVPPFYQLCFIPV
CYP2C9 inh – blocks human cytochrome P450 2C9; CYP2C9 Supersomes, luciferin-H conversion, luminescence; inhibition, % at 5 µM; hit rate 20% among 96,000; AID 777;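 active means blocking of liver enzyme CYP2C9 beyond about 50% at 5 µM, limit read from the data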
CYP2C9 activ – increases human cytochrome P450 2C9 activity. recombinant CYP2C9, luciferin-H conversion, luminescence; active compounds read high; factor 1 = untreated enzyme, 0 = blocked. hit rate 1.4% among 96,000. activation factor at 5 µM. AID 1024. P11712;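 active means activation factor of 2 or more for CYP2C9 at a 5 µM dose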;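 further: 0 = sulfaphenazole-blocked wells and 1 = vehicle-only wells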
CYP2C19 inh – inhibitors of human CYP2C19; CYP2C19 Supersomes, luciferin-H EGE luminescence, 30 min; inhibition, % at 5 µM; hit rate 21% among 96,000;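 active means CYP2C19 inhibition above a set limit at 5 µM in the primary screen, cut at about 50% in these data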;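 further: plate controls were negative control wells for no effect and 2.5 mM tranylcypromine positive control for full effect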
* marks the source's active call; other numbers are inactive results; nt = no result given. Most compounds without a hit are left out; they make up all but 27% or so of the library.

SMILES	Cav3 T inh	CYP2C19 act	CYP2C9 inh	CYP2C9 activ	CYP2C19 inh
Clc1ccc(CN2CCCCCCC2)cc1Cl	0.47	0.2	-6	1.1	85*
COC(=O)c1ccccc1NC(=S)NC(NC(=O)c1ccccc1[N+](=O)[O-])C(Cl)(Cl)Cl (stereo not given)	-8.5*	0.1	97*	0	94*
COCc1nc2ccccc2n1Cc1ccccc1	-0.18	0.2	32	0.7	79*
O=C(Cn1nnc(-c2ccccc2F)n1)Nc1ccc2c(c1)OCO2	-1.6	0.5	45	0.6	48
Cc1sc2nc3c(C(=O)N4CCN(c5ccccn5)CC4)cccn3c(=O)c2c1C	0.79	0.9	29	0.7	9
CCOC(=O)C1CCN(Cc2cnc(Oc3ccc(N)cc3)s2)CC1	nt	0.6	62*	0.4	45
O=C(OCC(F)(F)C(F)F)c1ccccc1C(=O)Oc1ccc(F)cc1F	-1.6	0.1	76*	0.2	90*
CC(C)C[C@H]1C(=O)N2CCC[C@H]2[C@]2(O)O[C@](NC(=O)[C@@H]3C=C4c5cccc6[nH]c(Br)c(c56)CC4N(C)C3)(C(C)C)C(=O)N12 (stereo not given in full)	-4.8*	nt	nt	nt	nt
CCCCCCn1c(N2CCC(C(N)=O)CC2)nc2c1c(=O)n(C)c(=O)n2C	1.4	0.9	-4	1	5
O=C(NCCC1=CCCCC1)c1cnsn1	-1.6	0.4	38	0.6	65*
CCc1cc2c(=O)n(Cc3ccco3)c(SCC(=O)N3CCCc4ccccc43)nc2s1	-5.3*	0.7	87*	0.1	34
Cc1nc(C)c(C(=O)N/N=C/c2c[nH]c3ccccc23)s1	-0.073	1	-20	1.2	3
O=C(COc1ccccc1Cl)Nc1cnn(Cc2ccccc2)c1	nt	0.8	27	0.7	21
N#CC(C(=O)NCc1ccccc1)c1nc2ccccc2nc1N1CCCC1 (stereo not given)	-6*	0.8	32	0.7	20
COc1cc2c(cc1OC)-c1nnc(-c3cccs3)n1C1(CCCC1)C2	1.7	1.1	-12	1.1	-9
Cc1cccc(N(Cc2nnc3n2CCCCC3)C(=O)Nc2ccccc2)c1	-0.0041	0.7	1	1	25
O=C(NNC(=O)C(c1ccccc1)c1ccccc1)c1cccs1	0.12	0.4	91*	0.1	56*
CCOC(=O)Nc1ccc2c(c1)Nc1ccccc1S2	-0.91	1	15	0.9	0
CN(CC(=O)NCc1ccc2c(c1)OCO2)S(=O)(=O)c1ccc(Br)s1	nt	0.3	89*	0.1	70*
Cc1nnc(C)n1/N=C/c1cc(Br)ccc1O	-0.66	1	15	0.9	0
Cc1cc(Cl)c2c(c1)[C@]1(C(=O)N2)[C@@H]2C(=O)N(Cc3ccccc3)C(=O)[C@@H]2[C@@H]2CCCN21	-1.6	0.8	12	0.9	18
O=C(CN1c2cccc3cccc(c23)S1(=O)=O)NCc1ccc2c(c1)OCO2	0.055	0.2	-314	4.1*	81*
O=C(c1ccc(-c2ccccc2)cc1)N1CCN(c2ncccn2)CC1	-0.81	0.6	64*	0.4	44
O=C(CSc1ncnc2ccccc12)Nc1ccc(N2CCOCC2)cc1	0.13	1.2	0	1	-16
C=CCn1c(CSc2nc3ccccc3s2)n[nH]c1=S	nt	0.5	0	1	50*
SMILES	Cav3 T inh	CYP2C19 act	CYP2C9 inh	CYP2C9 activ	CYP2C19 inh
Cc1cnc(C(=O)OCC(=O)N2c3ccccc3NC(=O)C2(C)C)cn1	-0.27	1	-3	1	-2
C[C@]12C(=O)N(c3ccc(Cl)cc3)C(=O)N1[C@@H]1c3ccccc3OC[C@@H]1[C@H]2c1ccccc1	-1.4	nt	nt	nt	nt
Cc1nc2ccccc2nc1OCC(=O)NCc1ccc2c(c1)OCO2	-0.12	0.5	11	0.9	51*
Cc1cc(S(=O)(=O)N2CCN(c3ccccc3C)CC2)ccc1F	-2.2	0	95*	0	97*
O=C(C1CCCO1)N1CCN(c2ccc(F)cc2)CC1 (stereo not given)	0.73	nt	nt	nt	nt
Cn1nc(-c2ccc(OCC(N)=O)cc2)c2ccccc2c1=O	0.063	1.1	61*	0.4	-11
CCOC(=O)c1sc2nc(CSc3nc4ccccc4n3CC)[nH]c(=O)c2c1C	-0.026	0.6	68*	0.3	44
Cc1ccc(-c2nc3ncccc3o2)cc1NC(=O)c1cc2ccccc2o1	-1.2	0.8	44	0.6	20
